Shown are actives, neighbours in structure and some others; about 6.5% of the full set was active somewhere.
DPM-DC inhibit – blocks S. pneumoniae diphosphomevalonate decarboxylase; AID 556; purified DPM-DC, PK/LDH coupled NADH fluorescence; 0.49% of 65,000 active; calls only at 10 µM;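 active = the 320 compounds with the highest percent inhibition in the single-dose primary screen, excluding strongly autofluorescent ones, cut at about 32% in these data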;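 also: kinetic rate of NADH fluorescence loss reporting ADP formed by the decarboxylase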
Spn MK inh – blocks S. pneumoniae mevalonate kinase. purified MK, PK/LDH-coupled NADH absorbance 340 nm. inhibition, % at 10 µM. 0.48% of 65,000 active;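 active = ranked among the strongest by inhibition in the single 10 µM screen, a fixed top-ranked set picked for dose follow-up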
Abs 340nm – compound absorbs light at 340 nm; fold change at 10 µM; compound absorbance at 340 nm, fold over control; 65,000 tested, under 10 active; AID 708;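 active = at 10 µM dose, initial 340 nm absorbance at least 2 fold that of control wells; inactive = change under 2 fold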;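 also: initial absorbance extrapolated from kinetic A340 decline of NADH oxidation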
Spn PMK inh – blocks S. pneumoniae phosphomevalonate kinase | purified PMK, PK/LDH-coupled NADH absorbance 340 nm | inhibition, % at 10 µM | 0.49% of 65,000 active | AID 539;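 active = top-ranked compounds by inhibition in the single 10 µM screen, taking a fixed number of the strongest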;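 also: 0% = full reaction with DMSO carrier and 100% = background rate without enzyme reaction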
NADH coupling – inhibitors of enzymes used to reach an NAD/NADH endpoint | coupled PK/LDH NADH assays, four targets | IC50, µM (top dose mostly 10 µM), inactives show top-dose inhibition | AID 774 | 0.02% of 65,000 active;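 active = single-dose screening hits from any of four coupled enzyme assays that gave an IC50 when retested across doses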;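 also: the DPM-DC format reads NADH fluorescence rather than 340 nm absorbance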
Autofluor 339 – intrinsic fluorescence of library compounds, ex339/em460 – biochemical, MLSMR library, data from DPM-DC assay, artefact control, profiling panel. fluorescence fold increase at 10 µM. 5.5% of 65,000 active. compound autofluorescence, ex339/em460 nm, NADH buffer; stronger effect = higher value; 1 = no-compound wells, NADH background;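 active = at 10 µM, mean starting fluorescence two-fold or more over control wells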;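 also: signal is the first read of a kinetic run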
Numbers without * were called inactive; i = inactive; . = no result given; + = active, no number.

SMILES	DPM-DC inhibit	Spn MK inh	Abs 340nm	Spn PMK inh	NADH coupling	Autofluor 339
CC(C)(C)NC(=O)Nc1ccc2nccnc2c1	.	7	1.1	8	8%	2.2*
CCCc1nc2oc3c(NCCN(C)C)ncnc3c2c2c1CCCC2	i	4	1	13	7%	1.4
COc1ccc(-c2cc(C(F)(F)F)nc(SCC(=O)N3CC(C)OC(C)C3)n2)cc1OC (configuration not stated)	.	0	1.2	8	4%	3.5*
CC1=CC(C)(C)Nc2cc(C)c(C)cc21	i	10	1	8	7%	2.7*
O=S1(=O)c2cccc3cccc(c23)N1Cc1ccc(-c2nnco2)cc1	i	0	1	19	12%	2.8*
CCOC(=O)CCSc1nc(C)c2ccccc2n1	i	0	1.1	9	3%	1.2
CCc1cc(=O)oc2cc(OCC(=O)N3CCc4ccccc43)ccc12	i	2	1	17	10%	3.2*
CC1Cn2c(nnc2-c2ccccc2O)S1 (configuration not stated)	i	0	1	0	0%	1.1
COc1cccc(C2=NOC(C(=O)Nc3cccc(C(C)=O)c3)C2)c1OC (configuration not stated)	i	5	0.98	12	6%	1
N#Cc1nc(-c2ccc(F)cc2)oc1NCc1cccc2c1OCO2	i	10	1.1	0	3%	1.7
CCOC(=O)/C=C1\SCC(=O)N1CCOc1cccc(Br)c1	i	2	1	16	6%	1
c1ccc(-n2c(-c3ccncc3)nnc2-c2cccs2)cc1	i	10	1	11	10%	1.3
CCOC(=O)CNC(=O)c1sc2nc(C)cc(C)c2c1N	.	10	1.1	16	13%	3.9*
O=S1(=O)c2cccc3cccc(c23)N1Cc1nnc(-c2ccccc2Br)o1	i	8	1	6	5%	1.7
O=c1oc2c(CN3CCCCC3)c(O)ccc2cc1-c1nc2ccccc2[nH]1	.	12	1	4	8%	4*
COc1ccc(N2CC(C(=O)NCCCN3CCOCC3)CC2=O)cc1 (configuration not stated)	i	51*	1	0	17%	1.1
Cc1noc(C)c1COC(=O)COc1ccc2c(C)cc(=O)oc2c1	i	0	1.1	0	4%	1.6
CCCCN(C(=O)NC(=O)C1=C(N2CCOCC2)/C(=C/c2ccccc2)CC1)S(C)(=O)=O	.	9	1.1	0	5%	2.1*
COC(=O)c1[nH]c2ccccc2c1NC(=O)CN1CCN(Cc2ccc3c(c2)OCO3)CC1	i	13	1	6	9%	1.6
COCCN(CCOC)c1cc(C)c(C#N)c2nc3ccccc3n12	.	6	1.1	13	10%	3.8*
O=c1oc2ccccc2cc1-c1nc2ccccc2o1	.	3	1.2	24	14%	2.1*
Cc1ccc(-c2nc3cc(N)ccc3o2)cc1	.	10	1.1	5	3%	2
N=C1C(c2nc3ccccc3c(=O)[nH]2)=C(O)CN1CCO	i	0	1	15	10%	1.9
CCC(C)[C@@H](C(=O)Nc1ccc(OC)c(OC)c1)N1Cc2ccccc2C1=O (some centres not stated)	i	1	1	13	6%	1
Cc1occc(=O)c1OC(=O)Nc1ccccc1	i	6	1	0	2%	1.1
SMILES	DPM-DC inhibit	Spn MK inh	Abs 340nm	Spn PMK inh	NADH coupling	Autofluor 339
CCn1cc(C2Nc3ccccc3C(=O)N2O)c(C)n1 (configuration not stated)	i	7	1	12	3%	1.2
Cc1ccc2nc3c(cc(C#N)c(=O)n3-c3nccs3)c(=O)n2c1	.	8	1.1	9	9%	3.8*
COc1ccc(N(Cc2ccco2)C(=O)c2ccccc2F)cc1OC	i	5	0.99	9	5%	1.1
CCCC(C(=O)NC1CCCC1)N(C(=O)Cn1nnc(-c2ccc(C)o2)n1)c1ccccc1OC (configuration not stated)	i	3	1	2	2%	1.1
CCCCOCCCNC(=O)c1c(-c2ccccc2)noc1C	i	9	1	12	7%	1.1
Cc1ccc2[nH]c3c(NCCCN4CCCC4=O)ncnc3c2c1	.	7	1.1	10	9%	3.8*
N#Cc1c(N2CCN(C(=O)c3ccco3)CC2)nc(-c2ccccc2)c2c1CCCC2	.	1	1.1	5	3%	2.2*
COCC(=O)N(Cc1cc2cc(OC)ccc2[nH]c1=O)c1ccc(C)cc1	.	1	1.1	16	9%	2.1*
N#CC1=C(N)SC(N)=C(C#N)C1CCC1CCCCC1	i	6	1.1	8	10%	1.1
CCCCCC(=O)Nc1ccc2oc(-c3cncc(Br)c3)nc2c1	i	9	0.98	7	15%	2.5*
CCS(=O)(=O)NCc1csc(C)n1	i	4	0.97	13	6%	1.1
COc1ccc(C(F)(F)F)cc1NC(=O)c1nc2nc(C)cc(C(F)F)n2n1	.	1	1	8	3%	3*
Clc1ccc(OCc2cn3cccnc3n2)c2ncccc12	.	0	1	14	7%	2.1*
COc1ccc(C2C3=C(CCCC3=O)Nc3nc4ccccc4n32)c(OC)c1OC (configuration not stated)	.	0	1.1	8	4%	5.1*
Nc1c(C(=O)NCC2CCCO2)c2nc3ccccc3nc2n1-c1ccccc1 (configuration not stated)	.	0	1.1	15	8%	4.9*
O=C1NC(c2ccc3c(c2)OCO3)Oc2ccccc21 (configuration not stated)	i	12	1	0	4%	1.3
CC(C)c1nc(=S)n(-c2ccccc2)[nH]1	i	44*	1	14	19%	1.1
COc1ccc(-c2cn3ccccc3n2)cc1OC	.	16	1	4	10%	4*
CC(C)Oc1ccc2c(=O)c(-c3ccccc3)coc2c1	i	7	0.97	4	2%	1
CCOc1ccc(N(CC(=O)NCc2cccc(OC)c2)S(=O)(=O)c2c(C)noc2C)cc1	i	6	0.98	19	5%	1
CC(C)Oc1ccc(-c2nn(-c3ccccc3)cc2/C=c2\sc3ncnn3c2=O)cc1	.	7	1	8	3%	3*
CC(CCc1ccccc1)NCC(O)c1ccc(O)c(C(N)=O)c1 (configuration not stated)	.	6	1	0	2%	2.5*
COc1ccc(C)cc1NS(=O)(=O)c1cccc2nonc12	i	11	1.1	2	4%	1.1

Compound activity (PubChem)
